Counter-ions that a name gives are not always drawn. ± gives the standard deviation of the averaged measurements.
How the values were obtained:
[1] = test system: Saccharomyces cerevisiae BY4741 SeMeCo community; experiment: z-score of prototroph abundance vs DMSO median; higher = larger share of this subpopulation than in DMSO controls; conditions: 10 µM; 24 h; SM minimal medium; subpopulation (auxotrophy): Prototroph
In short: (§1)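 Automated confocal microscopy of paraformaldehyde-fixed cells was used to follow a Saccharomyces cerevisiae BY4741 community carrying four plasmids, each restoring one auxotrophy and encoding a distinct fluorescent protein. The community was pre-grown overnight to OD600 1.0, diluted to 0.3, and added at 70 µl to 384-well plates acoustically predosed with library drugs (10 µM final) for 24 h of growth in minimal SM medium. Single-auxotroph fluorescent strains set thresholds and autofluorescence correction, and each subpopulation's abundance was scored as a z-score against the vehicle-well median.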

[2] = test system: Saccharomyces cerevisiae BY4741 SeMeCo community; experiment: z-score of subpopulation abundance vs DMSO median, subpopulation auxotrophic for M; higher = larger share of this subpopulation than in DMSO controls; conditions: 10 µM; 24 h; SM minimal medium; subpopulation (auxotrophy): M
In short: as §1

[3] = test system: Saccharomyces cerevisiae BY4741 SeMeCo community; experiment: z-score of subpopulation abundance vs DMSO median, subpopulation auxotrophic for L; higher = larger share of this subpopulation than in DMSO controls; conditions: 10 µM; 24 h; SM minimal medium; subpopulation (auxotrophy): L
In short: as §1

[4] = test system: Saccharomyces cerevisiae BY4741 SeMeCo community; experiment: z-score of subpopulation abundance vs DMSO median, subpopulation auxotrophic for H; higher = larger share of this subpopulation than in DMSO controls; conditions: 10 µM; 24 h; SM minimal medium; subpopulation (auxotrophy): H
In short: as §1

[5] = test system: Saccharomyces cerevisiae BY4741 SeMeCo community; experiment: z-score of subpopulation abundance vs DMSO median, subpopulation auxotrophic for LM; higher = larger share of this subpopulation than in DMSO controls; conditions: 10 µM; 24 h; SM minimal medium; subpopulation (auxotrophy): LM
In short: as §1

[6] = test system: Saccharomyces cerevisiae BY4741 SeMeCo community; experiment: z-score of subpopulation abundance vs DMSO median, subpopulation auxotrophic for HM; higher = larger share of this subpopulation than in DMSO controls; conditions: 10 µM; 24 h; SM minimal medium; subpopulation (auxotrophy): HM
In short: as §1

[7] = test system: Saccharomyces cerevisiae BY4741 SeMeCo community; experiment: z-score of subpopulation abundance vs DMSO median, subpopulation auxotrophic for HU; higher = larger share of this subpopulation than in DMSO controls; conditions: 10 µM; 24 h; SM minimal medium; subpopulation (auxotrophy): HU
In short: as §1

[8] = test system: Saccharomyces cerevisiae BY4741 SeMeCo community; experiment: z-score of subpopulation abundance vs DMSO median, subpopulation auxotrophic for UM; higher = larger share of this subpopulation than in DMSO controls; conditions: 10 µM; 24 h; SM minimal medium; subpopulation (auxotrophy): UM
In short: as §1

[9] = test system: Saccharomyces cerevisiae BY4741 SeMeCo community; experiment: z-score of subpopulation abundance vs DMSO median, subpopulation auxotrophic for HL; higher = larger share of this subpopulation than in DMSO controls; conditions: 10 µM; 24 h; SM minimal medium; subpopulation (auxotrophy): HL
In short: as §1

[10] = test system: Saccharomyces cerevisiae BY4741 SeMeCo community; experiment: z-score of subpopulation abundance vs DMSO median, subpopulation auxotrophic for HLU; higher = larger share of this subpopulation than in DMSO controls; conditions: 10 µM; 24 h; SM minimal medium; subpopulation (auxotrophy): HLU
In short: as §1

[11] = test system: Saccharomyces cerevisiae BY4741 SeMeCo community; experiment: z-score of subpopulation abundance vs DMSO median, subpopulation auxotrophic for HLM; higher = larger share of this subpopulation than in DMSO controls; conditions: 10 µM; 24 h; SM minimal medium; subpopulation (auxotrophy): HLM
In short: as §1

[12] = test system: Saccharomyces cerevisiae BY4741 SeMeCo community; experiment: z-score of subpopulation abundance vs DMSO median, subpopulation auxotrophic for HUM; higher = larger share of this subpopulation than in DMSO controls; conditions: 10 µM; 24 h; SM minimal medium; subpopulation (auxotrophy): HUM
In short: as §1

[13] = test system: Saccharomyces cerevisiae BY4741 SeMeCo community; experiment: z-score of subpopulation abundance vs DMSO median, subpopulation auxotrophic for LUM; higher = larger share of this subpopulation than in DMSO controls; conditions: 10 µM; 24 h; SM minimal medium; subpopulation (auxotrophy): LUM
In short: as §1

[14] = test system: Saccharomyces cerevisiae BY4741 SeMeCo community; experiment: z-score of subpopulation abundance vs DMSO median, subpopulation auxotrophic for HLUM; higher = larger share of this subpopulation than in DMSO controls; conditions: 10 µM; 24 h; SM minimal medium; subpopulation (auxotrophy): HLUM
In short: as §1

[15] = test system: Saccharomyces cerevisiae BY4741 SeMeCo community; experiment: mean cell size (pixel area) (pixels); higher = larger cells; conditions: 10 µM; 24 h; SM minimal medium
In short: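 For 24 h, 70 µl of yeast culture diluted to OD600 = 0.3 from an overnight preculture at OD600 = 1.0 was kept in SM medium in 384-well plates acoustically predosed with drug, final 10 µM. The strain was Saccharomyces cerevisiae BY4741 forming a fluorescent community of four plasmids, each complementing one auxotrophy and carrying a fluorescent marker. Automated confocal microscopy of paraformaldehyde-fixed cells, analysed in Harmony, provided mean cell pixel area per well, which was averaged over 3 replicates. Same SeMeCo high-content imaging drug screen: Selleck FDA-approved drugs at 10 µM, 24 h in SM medium, 384-well plates, 3 replicates.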

[16] = test system: Saccharomyces cerevisiae BY4741 SeMeCo community; experiment: z-score of subpopulation abundance vs DMSO median, subpopulation auxotrophic for U; higher = larger share of this subpopulation than in DMSO controls; conditions: 10 µM; 24 h; SM minimal medium; subpopulation (auxotrophy): U
In short: as §1

[17] = test system: Saccharomyces cerevisiae BY4741 SeMeCo community; experiment: z-score of subpopulation abundance vs DMSO median, subpopulation auxotrophic for LU; higher = larger share of this subpopulation than in DMSO controls; conditions: 10 µM; 24 h; SM minimal medium; subpopulation (auxotrophy): LU
In short: as §1

Structure (SMILES)	z-score of prototroph abundance [1]	z-score of subpopulation abundance [2]	z-score of subpopulation abundance [3]	z-score of subpopulation abundance [4]	z-score of subpopulation abundance [5]	z-score of subpopulation abundance [6]	z-score of subpopulation abundance [7]	z-score of subpopulation abundance [8]	z-score of subpopulation abundance [9]	z-score of subpopulation abundance [10]	z-score of subpopulation abundance [11]	z-score of subpopulation abundance [12]	z-score of subpopulation abundance [13]	z-score of subpopulation abundance [14]	mean cell size [15]	z-score of subpopulation abundance [16]	z-score of subpopulation abundance [17]
COC1C(O)CC(=O)OC(C)CC=CC=CC(OC2CCC(N(C)C)C(C)O2)C(C)CC(CC=O)C1OC1OC(C)C(OC2CC(C)(O)C(O)C(C)O2)C(N(C)C)C1O (configuration not stated) [Spiramycin]	0.08	-0.36	-0.29	-0.16	-0.48	-0.27	0.31	0.4	0.65	-0.77	0.43	-0.02	-0.43	0.17	–	–	–
CC[C@H](C)C(=O)O[C@H]1C[C@H](O)C=C2C=C[C@H](C)[C@H](CC[C@@H](O)C[C@@H](O)CC(=O)O)[C@H]21 [Pravastatin]	–	0.52	-0.43	0.39	0.2	0.47	–	–	0.42	-0.44	-0.51	1.56	0.59	-0.51	12.2 ± 0.19	–	–
CN[C@@H]1[C@@H](O)[C@@H](O[C@@H]2[C@@H](O)[C@H](O[C@H]3OC(CN)=CC[C@H]3N)[C@@H](N)C[C@H]2N)OC[C@]1(C)O [Sisomicin sulfate]	-0.71	1.6	1.01	-0.72	–	0.61	0.07	–	–	0.06	0.84	0.52	1.13	2.37	12.12 ± 0.053	0.55	–
Nc1nc(=O)[nH]cc1F [Flucytosine]	-10.3	-3.75	-1.32	17.8	–	–	–	1.6	13.2	1.33	35.5	10.3	–	38.3	13.9 ± 0.19	0.5	–
CNCCC(Oc1ccc(C(F)(F)F)cc1)c1ccccc1 (configuration not stated) [Fluoxetine HCl]	0.06	0.18	-0.14	-0.47	0	–	–	0.29	-0.68	0.27	-0.31	-0.15	0.21	0.65	12.4 ± 0.14	0	–
COc1ccc2c(c1)c(CC(=O)O)c(C)n2C(=O)c1ccc(Cl)cc1 [Indomethacin]	0.27	–	0.48	-0.68	0.16	-1.04	-0.04	1.08	-0.38	-0.33	-1.07	0.09	0.47	-0.35	12.29 ± 0.12	0.52	-0.17
CN1CCC[C@@H]1Cc1c[nH]c2ccc(CCS(=O)(=O)c3ccccc3)cc12 [Eletriptan HBr]	0.55	0.9	0.61	–	0.75	–	-1.27	–	-0.15	-0.54	-0.5	–	-1.48	-0.74	–	-0.94	–
OC(CCN1CCCCC1)(c1ccccc1)C1CCCCC1 (configuration not stated) [Trihexyphenidyl hydrochloride]	-0.03	0.49	0.5	-0.13	–	–	-0.18	0.41	-0.03	-0.09	–	-0.31	0.73	-0.13	12.5 ± 0.24	0.45	–
COc1cc([C@@H]2c3cc4c(cc3[C@@H](O[C@@H]3O[C@@H]5CO[C@@H](C)O[C@H]5[C@H](O)[C@H]3O)[C@H]3COC(=O)[C@H]23)OCO4)cc(OC)c1O [Etoposide]	-0.82	0.21	–	0.15	0.96	0.36	0.37	0.47	0.84	0.56	0.66	0.64	0.64	1.05	12.44 ± 0.11	–	–
O=C1CCc2cc(OCCCCc3nnnn3C3CCCCC3)ccc2N1 [Cilostazol]	0.97	–	0.75	0.02	-0.83	-0.41	-0.16	-0.9	-0.05	-0.44	-0.55	-0.31	-0.52	-0.57	12.32 ± 0.082	-0.86	-0.63
C#C[C@]1(O)CC[C@H]2[C@@H]3CCc4cc(OC)ccc4[C@H]3CC[C@@]21C [Mestranol]	0.82	-1.19	0.33	-0.4	-0.14	-0.5	–	-0.68	-0.16	-0.61	–	–	-0.31	0.02	12.4 ± 0.25	-0.41	–
COc1cc(N)c(Cl)cc1C(=O)NC1CCN(CCCOc2ccc(F)cc2)CC1OC (configuration not stated) [Cisapride]	1.03	-1.29	–	–	-0.7	-1.22	-0.01	-0.35	-0.95	0.37	-0.82	–	-0.18	-0.17	12 ± 0.14	-0.14	–
O=C(O)c1cn(C2CC2)c2cc(N3CCNCC3)c(F)cc2c1=O [Ciprofloxacin hydrochloride hydrate]	-0.74	–	-0.22	-0.88	-0.37	0.16	0.3	0.65	-0.26	0.36	0.11	0.96	0.41	0.98	12.4 ± 0.27	0.96	0.43
Cn1c(=O)c2c(ncn2CC(O)CO)n(C)c1=O (configuration not stated) [Dyphylline]	1.12	–	-0.69	-0.64	-0.74	-0.97	-0.83	-0.61	-0.71	-0.29	-0.91	-1.32	-1.44	-0.64	12.55 ± 0.12	0.26	-0.11
CC(C(=O)O)c1ccc(C(=O)c2cccs2)cc1 (configuration not stated) [Suprofen]	0.24	-0.68	0.48	-0.25	0.42	-0.73	–	-0.8	-0.36	0.03	-0.28	–	-0.07	-0.2	12.4 ± 0.17	-0.1	–
